Active and inactive are the calls of the source. Calls come from the whole dose curve; as a rule, active = well fitted curve in the direction sought with a large enough effect; inconclusive = small, poorly fitted or top-dose-only effect, or effect the other way, or another doubt; inactive = no such curve, though single readings can be large or run the other way.

The assay is described as follows: qHTS for inhibitors of adenylyl cyclases using a fission yeast platform: a pilot screen against the NCATS LOPAC library (AID 1347410). Conditions: S. pombe CHP2027, fbp1-GFP fluorescence, 18 h, yeast expressing mammalian AC9 and human GNAS; series mostly up to 57.5 µM. A digest of the protocol: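 Read-out: fbp1-GFP fluorescence by laser scanning cytometry (488 nm laser), a gain of signal when AC/cAMP-PKA signalling is inhibited. Strain CHP2027 expressing AC9, GNAS and PDE4D2; compounds at up to 57 µM; 18 h, 30C.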
As to `O=S(=O)(c1cccc2c(I)cccc12)N1CCCNCC1`, the compound was classed as inactive. The result for `COc1cc(OC)cc(-c2cc3cnc(N)nc3nc2NC(=O)NC(C)(C)C)c1` reads “inactive”.

In the case of `NCCCCC(=O)O`, the outcome was inactive. Consider `NC(=O)C1=CN(C2OC(COP(=O)(O)OP(=O)(O)OC[C@H]3O[C@@H](n4cnc5c(N)ncnc54)[C@H](OP(=O)(O)O)[C@@H]3O)C(O)C2O)C=CC1` (stereo partly drawn), for which the compound was called inactive. The value for `CCCCCCCCCCCCCCCCCCN(CCCCCCCCCCCCCCCCCC)CCCN(CCO)CCO` was “inactive”; that for `CC12C(=O)OC(=O)C1(C)C1CCC2O1` (stereo not drawn) was “inactive”; that for `CCCCCCCC/C=C\CCCCCCCC(=O)NCCO` was “inactive”. As to `C[N+](C)(C)CCOP(=O)(O)OP(=O)([O-])OC[C@H]1O[C@@H](n2ccc(N)nc2=O)[C@H](O)[C@@H]1O`, the outcome was inactive. The value for `C=C[C@H]1CN2CC[C@@H]1C[C@@H]2[C@@H](O)c1ccnc2ccc(OC)cc12` was “inactive”. With `O=[N+]([O-])c1ccc2c(c1)S(=O)(=O)C=C2`, the result was inactive.

Turning to `Nc1ccn([C@H]2O[C@H](CO)[C@@H](O)C2(F)F)c(=O)n1`, the result was inactive.

As to `CC(C)NC[C@@H](O)c1ccc(O)c(O)c1`, the compound was classed as inactive.

As to `C#C[C@]1(O)CC[C@H]2[C@@H]3CCC4=Cc5oncc5CC4(C)[C@H]3CCC21C` (stereo partly drawn), the outcome was inactive. The result for `CC1OC1P(=O)(O)O` (stereo not drawn) reads “inactive”; that for `NC[C@H]1O[C@@H](n2cnc3c(N)ncnc32)[C@H](O)[C@@H]1O`, “inactive”. The result for `COc1ccc(/C=C/C(=O)Nc2ccccc2C(=O)O)cc1OC` reads “inactive”; that for `COc1cccc(C(=O)NCCN2CCN(c3ccc(Cl)cc3)CC2)c1`, “inactive”; that for `C[N+]1(C)CCC(OC(=O)C(c2ccccc2)c2ccccc2)CC1`, “inactive”. Regarding `CN(C)c1ccc(/C=C2\C(=O)Nc3ccccc32)cc1`, the call was inactive. As to `Oc1cc(O)cc(/C=C/c2ccc(O)c(O)c2)c1`, the compound was classed as inactive. Consider `O=C(/C=C/c1ccc(O)cc1)c1ccc(O)cc1O`, for which the outcome was inactive. The value for `CN1CCc2ccccc2Cc2[nH]c3ccccc3c2CC1` was “inactive”; that for `NS(=O)(=O)C#Cc1ccccc1` was “inactive”; that for `OC[C@H]1O[C@@H](n2cnc3c(NC4CCCC4)ncnc32)[C@H](O)[C@@H]1O` was “inactive”.

As to `Cc1cc(NC2CCCCC2)nc(-n2nc(C)cc2C)n1`, the result was inactive. For `C=C[C@@H]1CN2CC[C@@H]1C[C@H]2[C@H](O)c1ccnc2ccc(OC)cc12`, the compound was classed as inactive.

Take `CCCCCCCCCCCCCCCC(=O)OC(CC(=O)O)C[N+](C)(C)C` (stereo not drawn): the result was inactive. For `Cc1cc(NC(=O)Nc2ccc3c(ccn3C)c2)sn1`, the compound was called inactive. The result for `Oc1cc2c(cc1O)CN(C(=S)NCCc1ccc(Cl)cc1)CCC2` reads “inactive”; that for `O=C(c1cc(O)c(O)c([N+](=O)[O-])c1)c1ccccc1F`, “inactive”.

Turning to `CC(C)NC[C@H](O)COc1cccc2[nH]ccc12`, the compound was classed as inactive. For the compound `O=C(Nc1ccccc1)c1cc([N+](=O)[O-])ccc1Cl`, the compound was classed as inactive. On to `O=C(O)CCCC[C@@H]1CCSS1`, for which the compound was called inactive. For `O=C1/C(=C/c2ccsc2)CC/C1=C\c1cccs1`, the outcome was inactive. The result for `O=C(O)CNC(=O)C(CS)Cc1ccccc1` (stereo not drawn) reads “inactive”. The result for `Fc1ccc(C(OCCCc2cnc[nH]2)c2ccc(F)cc2)cc1` reads “inactive”. As for `CCOC(=O)N1CCN(/[N+]([O-])=N/Oc2ccc([N+](=O)[O-])cc2[N+](=O)[O-])CC1`, the call was inactive. On to `O=C1NC(=O)/C(=C/c2ccc3nccnc3c2)S1`, for which the result was inactive.

Source of the values: PubChem BioAssay (NCATS).
